Compound activity from PubChem BioAssay.
In the library only some 21% were active in any assay of this set; here they are far more common.
CHX counter = Cycloheximide Counterscreen for Small Molecule Inhibitors of Shiga Toxin; max response, %; hit rate 12% among 300,000; cell reporter, cycloheximide protein synthesis inhibition counterscreen; in the data active means max response mostly above about 13%, no sharp cut-off; inactive means mostly below about 14%; further: read at 38.3 µM for the half of the compounds with a filed dose
NS1 function inh = qHTS Assay for Inhibitors of Influenza NS1 Protein Function; Potency, µM (top dose mostly 46.1 µM); hit rate 0.4% among 270,000; AID 2326, 2010; calls by dose curve; further: actives are rising curves; nearly all actives have a fitted effect of over 50% in size
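Read-out: OD600 growth recovery of NS1-expressing budding yeast. Cells grown overnight at 30C in -URA glucose medium, washed, resuspended and diluted 1:100 in 2% galactose assay medium, pH 6.0. Same strain lacking NS1 served as positive control.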
Giardia FBPA inh = qHTS Assay for Inhibitors of Fructose-1,6-bisphosphate Aldolase from Giardia Lamblia; purified Giardia FBPA; hit rate 0.71% among 290,000; A8B2U2; Potency, µM (highest dose often 59.6 µM), actives largely listed as inhibitors; further: nearly all actives have a fitted effect of over 55% in size
Target sequence (A8B2U2 whole entry, looked up): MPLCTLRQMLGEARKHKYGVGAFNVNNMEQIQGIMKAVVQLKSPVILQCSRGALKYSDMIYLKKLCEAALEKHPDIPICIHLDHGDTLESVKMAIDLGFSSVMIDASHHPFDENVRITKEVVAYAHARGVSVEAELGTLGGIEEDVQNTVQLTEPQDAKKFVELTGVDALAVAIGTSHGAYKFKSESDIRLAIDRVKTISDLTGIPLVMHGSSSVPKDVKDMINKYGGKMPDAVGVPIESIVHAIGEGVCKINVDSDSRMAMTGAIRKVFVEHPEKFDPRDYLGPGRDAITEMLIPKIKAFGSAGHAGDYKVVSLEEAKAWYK
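40 nM FBPA preincubated 10 min at RT with compound (up to 57.5 uM final), then substrate plus GAPDH/TPI/NAD/arsenate coupling and diaphorase/resazurin added. Fluorescence read after 20 min at RT, 525/598 nm.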
Pf growth 96h = Primary qHTS for delayed death inhibitors of the malarial parasite plastid, 96 hour incubation. P. falciparum luciferase reporter growth, 96 h. hit rate 6.9% among 320,000. Potency, µM (highest dose often 28.7 µM), most hits filed as inhibitors
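Infected RBCs, 2% Hct / 0.05% parasitemia final; luciferase-reporter P. falciparum; cpd 96 h, 37 C, 5% CO2; luciferase detection reagent; luminescence.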
Shiga toxin inh = A qHTS for Small Molecule Inhibitors of Shiga Toxin; Vero cells, Shiga toxin protein synthesis inhibition reporter; hit rate 9.2% among 290,000; inhibition, % at 38.7 µM; in the data active means inhibition mostly above about 28%, no sharp cut-off; inactive means mostly below about 43%
Pf growth 48h = Primary qHTS for delayed death inhibitors of the malarial parasite plastid, 48 hour incubation; P. falciparum luciferase growth in erythrocytes, 48 h; Potency, µM (highest dose often 28.7 µM), most hits filed as inhibitors; hit rate 5.9% among 310,000
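In quantitative HTS format, infected erythrocytes bearing luciferase-reporter parasites were treated for a single generation at 37 C. Luminescence after adding detection reagent served as the growth measure.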
Each line names hits and unclear results; the compound was inactive in the other large screens. Unless noted, the call rests on the fitted dose curve; in most records, active means well fitted curve in the direction sought with a large enough effect; inconclusive means small, poorly fitted or top-dose-only effect, or another doubt; inactive means no such curve, though single readings can be large; an effect the other way counts as inactive or inconclusive.

CC(C)N(C(=O)CN1CCC(c2nc3ccccc3[nH]2)CC1)C(C)C	none (no result: Giardia FBPA inh)
O=C1COc2ccc(S(=O)(=O)Nc3ccc(F)cc3)cc2N1	Pf growth 96h inconclusive (no result: Giardia FBPA inh)
CCN(CC)S(=O)(=O)c1ccc2oc(C(=O)NCC3COc4ccccc4O3)c(C)c2c1 (stereo not given)	NS1 function inh inconclusive, Pf growth 96h inconclusive, Pf growth 48h 10µM
CCN(c1ccccc1)S(=O)(=O)c1cc(C(=O)Nc2ccc(Br)cc2)ccc1F	CHX counter 14, Pf growth 96h inconclusive, Shiga toxin inh 65, Pf growth 48h inconclusive
O=C(NNC(=O)C12CC3CC(CC(C3)C1)C2)c1ccccc1[N+](=O)[O-]	none
COc1cc(CNCCCN2CCOCC2)ccc1OCC(=O)Nc1cccc(C(F)(F)F)c1	Pf growth 96h inconclusive, Pf growth 48h 1.9µM
O=C(NN=C1CCCCCCC1)c1ccc2ccccc2n1	CHX counter 17, Pf growth 96h inconclusive (no result: NS1 function inh)
NC(=O)CSC1=Nc2ccccc2C2=NC(c3ccccc3)C(=O)N12 (stereo not given)	Pf growth 96h inconclusive (no result: NS1 function inh)
COc1ccc(CC(=O)Oc2ccc(C(C)(C)C)cc2)cc1S(=O)(=O)N1CCOCC1	none (no result: CHX counter, NS1 function inh, Giardia FBPA inh, Shiga toxin inh)
Cn1ccnc1SCC(=O)Nc1ccc2nc(SCC(=O)NC3CC3)sc2c1	CHX counter 33, Pf growth 96h inconclusive, Shiga toxin inh 113
Cc1ccc2oc(C(=O)NCC(c3ccco3)N3CCCC3)c(C)c2c1 (stereo not given)	CHX counter 20.4, Pf growth 96h inconclusive (no result: Giardia FBPA inh)
CN(C)S(=O)(=O)c1cccc(NC(=O)COC(=O)/C=C/c2ccco2)c1	none
COc1ccc(NC2=CC(=O)CC(c3ccccc3)C2)c(OC)c1 (stereo not given)	CHX counter 37, Pf growth 96h inconclusive, Pf growth 48h inconclusive
COc1cccc2cc(CC(=O)c3ccc(C)c(C)c3)c(=O)oc12	Pf growth 96h inconclusive
COc1cccc(C(=O)/C=C/Nc2ccc(S(=O)(=O)Nc3cc(OC)nc(OC)n3)cc2)c1	CHX counter 34, Shiga toxin inh 69
COC(=O)C[C@H]1c2ccccc2C2=C(C[C@@H](C)[C@H]3C(=O)NC(=O)[C@@H]23)N1C(=O)OC	none (no result: CHX counter, NS1 function inh, Pf growth 96h, Shiga toxin inh, Pf growth 48h)
CNc1nc(N)nc(-c2cc(Cl)ccc2OC)n1	none
N#C/C(=C\c1ccco1)C(=O)NCC1CCCO1 (stereo not given)	CHX counter 17.5, Shiga toxin inh 49.9
CC(C)(C)NC(=O)CCc1ncc(C(F)(F)F)cc1Cl	none (no result: NS1 function inh)
CC(=O)Nc1ccc(/C=N/Nc2nncc3ccccc23)cc1	CHX counter 50, Shiga toxin inh 83
O=C(CSc1nc(-c2ccccc2)cs1)NCc1ccco1	CHX counter 22.4, Shiga toxin inh 43.8 (no result: Pf growth 96h)
Cc1ccc(-c2noc(C3CCCN(C(=O)c4cccc([N+](=O)[O-])c4)C3)n2)o1 (stereo not given)	CHX counter 39, Shiga toxin inh 85
Cc1cc(C)c2c(c1)SC1=NC(c3ccccc3)(C(F)(F)F)NC(=O)N12 (stereo not given)	CHX counter 23.7, Pf growth 48h inconclusive
COc1ccc(C2SCC(=O)N2Cc2ccccc2)cc1 (stereo not given)	none
O=C(O)c1ccccc1C(=O)NCCc1ccc(Cl)cc1	Pf growth 96h inconclusive (no result: NS1 function inh)
O=C(OCC(F)(F)F)c1cccc(COc2ccc3ccccc3c2)c1	CHX counter 82, Shiga toxin inh 140 (no result: Pf growth 48h)
Cc1nc2ccccc2n1C1CCN(CC(=O)Nc2ccccc2Br)CC1	Pf growth 48h 12µM
COc1ccccc1C1=NN(C2=NN=C(N)Cc3ncnn32)C(O)(C(F)(F)F)C1 (stereo not given)	Pf growth 96h inconclusive (no result: NS1 function inh)
COc1cc(/C=N/NC(=O)c2cc(-c3ccc4c(c3)OCO4)n[nH]2)ccc1O	CHX counter 16, Pf growth 96h inconclusive
CCn1cc(C(=O)NCC(C)C)c(=O)c2cc(F)c(N3CCN(C(=O)c4ccco4)CC3)cc21	Pf growth 48h 4.1µM
CC(NCc1ccc(OCC(N)=O)cc1)C12CC3CC(CC(C3)C1)C2 (stereo not given)	Giardia FBPA inh inconclusive, Pf growth 48h inconclusive
COc1ccc(CN(C)Cc2ccccc2)c(OC)c1OC	none
CC(NC(=O)CN1C(=O)NC2(CCCC2)C1=O)c1ccc2ccccc2c1 (stereo not given)	none (no result: CHX counter, NS1 function inh, Giardia FBPA inh, Shiga toxin inh)
O=C(CCSCc1ccc(Cl)cc1)NCc1ccco1	none (no result: NS1 function inh)
COc1ccc2cc(CN(C(=O)Nc3ccccc3OC)C3CCCC3)c(=O)[nH]c2c1	Pf growth 48h 2.3µM
COc1cc(C(=O)Nc2cccc(-c3nnc(-c4ccco4)o3)c2)ccc1OC(C)=O	CHX counter 31, Shiga toxin inh 66, Pf growth 48h inconclusive
CC1CN(C(=O)CCC(=O)N2CCCCC2)c2ccccc2O1 (stereo not given)	none
Fc1ccc(NC(=S)Nc2cccc3ccccc23)cc1	CHX counter 42.2, Giardia FBPA inh inconclusive, Shiga toxin inh 69.8
COc1cccc(CN2CC(C(=O)NCCCn3ccnc3C)CCC2=O)c1 (stereo not given)	Pf growth 96h inconclusive
Cc1cc(C(=O)Nc2ccccc2[N+](=O)[O-])cs1	none (no result: Giardia FBPA inh)
CC(=O)Nc1ccccc1NC(=O)c1ccc(C)c(C)c1	none
CCc1nnc(NC(=O)CSCc2cc(=O)n3nc(C)sc3n2)s1	Pf growth 96h inconclusive (no result: Giardia FBPA inh)
COc1ccc(N(CC(=O)NCC(C)C)S(=O)(=O)c2ccccc2)cc1	none
COc1ccc(C(=O)/C=C2\NCCc3cc(OC)c(OC)cc32)cc1OC	Pf growth 96h 13µM, Pf growth 48h 10µM
COCCN(CC(=O)Nc1cccc(C)c1C)C(=O)CN1C(=O)NC2(CCCCC2)C1=O	none (no result: CHX counter, NS1 function inh, Giardia FBPA inh, Shiga toxin inh)
O=C(Nc1cccc(F)c1)N1CC2(CCNCC2)C1	none (no result: CHX counter, NS1 function inh, Pf growth 96h, Shiga toxin inh, Pf growth 48h)
O=S(=O)(Nc1cccc2cccnc12)c1ccc(Br)s1	Giardia FBPA inh inconclusive (no result: NS1 function inh, Pf growth 96h, Pf growth 48h)
Cc1nc(Nc2cccc(O)c2)c2oc3ccccc3c2n1	CHX counter 42, Shiga toxin inh 52
CCOC(=O)c1ccc(Cl)c(NC(=O)c2cccnc2)c1	none
O=C(CC(=O)NC1CCCCC1)N/N=C/c1ccccc1Cl	Pf growth 96h inconclusive
COc1ccccc1C/C(N)=N/OC(=O)COc1ccc2ccccc2c1	none
CCOc1ccccc1NC(=O)COc1coc(CN2CCc3ccccc32)cc1=O	Pf growth 96h inconclusive, Pf growth 48h 12µM (no result: CHX counter, NS1 function inh, Giardia FBPA inh, Shiga toxin inh)
Cc1nc2ccc(NC(=O)c3cccs3)cc2s1	CHX counter 45.2, Shiga toxin inh 98.1
O=C(N/N=C/c1ccccc1OC(=O)c1ccc2c(c1)OCO2)c1ccccc1	CHX counter 21, Shiga toxin inh 64
CCOC(=O)c1c(O)c2ccccc2n(CC)c1=O	Pf growth 48h inconclusive (no result: NS1 function inh)
CCOC(=O)C1=C(C)N(C)C(=O)NC1c1cccc2ccccc12 (stereo not given)	none
CCN(c1cccc(C)c1)S(=O)(=O)c1ccc(-c2cc(C)no2)s1	Pf growth 96h 12µM, Pf growth 48h inconclusive (no result: Giardia FBPA inh)
